These results are taken from PubChem BioAssay (NCATS).

Assay [1] addresses Cytochrome P450 1A2 (Homo sapiens) (UniProt P05177). Put plainly: p450-cyp1a2 (AID 410; calls by dose curve; note: potency is the fitted concentration of half-maximal effect;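 for activity change, negative = inhibition: -100% = full effect of reference inhibitor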). A digest of the protocol: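 Read-out is luminescence from luciferin produced by CYP1A2 demethylation of Luciferin-ME (100uM, at Km). Detection reagent stopped the 60 min NADPH-dependent reaction; signals were normalized to 57 uM furafylline.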
Assay [2] can be described thus: NFAT Signaling Pathway (AID 444; active = well fitted curve in either direction with a large enough effect, not every such curve was filed as active;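 note: carbachol stimulus at about its EC50 of 1 µM final; % is set by controls: 0 for no effect and ±100 for the full control effect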). The settings on record: Jurkat NFAT-bla M1, carbachol, beta-lactamase ratio, 5 h; at 17.2 µM (top of the series) unless noted. A digest of the protocol: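 Jurkat cells carrying an NFAT-driven β-lactamase reporter and co-transfected muscarinic M1 receptor were treated with compound plus carbachol (1 uM final, an EC50 level) for 5 h at 37 °C. CCF4 loading followed for 1 h at RT; 460/530 nm ratio gave %activity.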

Assay [3] is described as follows: Stat Signaling Pathway (AID 446; active = well fitted curve in either direction with a large enough effect, not every such curve was filed as active;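 note: ME-180 cervical cancer cells given 40 pM IL-6 alongside compound; SIE-controlled beta-lactamase reporter measured as 460/530 nm FRET emission ratio; % is set by controls: 0 for no effect and ±100 for the full control effect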). To be noted: ME-180 SIE beta-lactamase reporter, IL-6 stimulated, 5 h; at 17.2 µM (top of the series) unless noted. The method, boiled down: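 Compound effects on IL-6-induced STAT reporter activity were measured in ME-180 cells. After overnight culture, cells were co-treated with 40 pM IL-6 for 5 hrs before beta-lactamase substrate loading at room temperature.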

The target of assay [4] is Glucocorticoid receptor (Homo sapiens) (UniProt P04150). Put plainly: GR-GFP Redistribution (AID 450;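 active = compounds whose dose series gives a full or clear partial fitted curve of increased nuclear translocation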; note: potency is the fitted concentration of half-maximal effect).
Sequence of Glucocorticoid receptor (Homo sapiens) (P04150 whole entry, looked up, the tested form may be a part): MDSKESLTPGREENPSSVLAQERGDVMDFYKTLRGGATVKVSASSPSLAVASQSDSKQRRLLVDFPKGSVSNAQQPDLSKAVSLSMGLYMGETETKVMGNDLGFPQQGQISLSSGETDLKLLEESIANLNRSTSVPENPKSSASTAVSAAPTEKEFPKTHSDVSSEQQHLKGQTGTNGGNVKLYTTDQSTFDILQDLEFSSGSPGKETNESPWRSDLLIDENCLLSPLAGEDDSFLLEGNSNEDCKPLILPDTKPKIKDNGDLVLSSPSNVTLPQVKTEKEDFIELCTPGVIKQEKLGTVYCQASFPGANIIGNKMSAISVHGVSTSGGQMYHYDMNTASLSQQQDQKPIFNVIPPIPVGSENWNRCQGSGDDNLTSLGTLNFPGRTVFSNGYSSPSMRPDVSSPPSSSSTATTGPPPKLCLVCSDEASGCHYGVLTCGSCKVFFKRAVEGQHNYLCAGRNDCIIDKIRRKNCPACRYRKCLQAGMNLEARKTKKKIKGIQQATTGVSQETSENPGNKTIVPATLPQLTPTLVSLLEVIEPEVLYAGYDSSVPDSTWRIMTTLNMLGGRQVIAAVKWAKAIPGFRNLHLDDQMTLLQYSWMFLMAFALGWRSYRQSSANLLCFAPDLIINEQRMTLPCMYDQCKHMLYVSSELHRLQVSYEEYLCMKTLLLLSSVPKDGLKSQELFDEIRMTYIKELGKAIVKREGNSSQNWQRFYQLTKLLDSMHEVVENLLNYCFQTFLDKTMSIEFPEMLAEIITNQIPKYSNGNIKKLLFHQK
Assay [5] has the same target. Put plainly: GR-EFC Redistribution (AID 451; calls by dose curve; note: potency is the fitted concentration of half-maximal effect). To be noted: CHO-K1 GR-EFC translocation, beta-gal luminescence, 2 h. A digest of the protocol: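 CHO-K1 cells stably expressing nuclear-localized β-gal enzyme acceptor and GR fused C-terminally to the enzyme donor fragment; ligand-driven nuclear translocation restores β-gal by complementation. Compounds titrated up to 46 uM final, 2 h at 37 °C; luminescence read.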

For assay [6], the target named is Mitogen-activated protein kinase 10 (Mus musculus) (UniProt Q61831). Put plainly: JNK3 AlphaScreen Assay (AID 530; active = well fitted curve in either direction with a large enough effect, not every such curve was filed as active;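 note: kinase came from lysate of stimulated human HepG2 cells; signal reports phosphorylation of biotinylated GST-cJun 1-79 at Ser73 with 10 µM ATP; % is set by controls: 0 for no effect and ±100 for the full control effect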). The method, boiled down:
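Biotinylated GST-cJun(1-79) served as substrate for JNK3 in HepG2 lysates stimulated with IL-1beta and TNF-alpha. ATP was 10 uM final, pH 7.6. Ser73 phosphorylation was quantified by AlphaScreen (680 nm excitation).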
In general terms: Bead proximity is the source of the signal in Alpha formats.

The target in assay [7] is Cytochrome P450 3A4 (Homo sapiens) (UniProt P08684). Put plainly: qHTS Assay for Inhibitors and Substrates of Cytochrome P450 3A4 (AID 884). Note: potency is the fitted concentration of half-maximal effect; nearly all actives have a fitted effect of over 50% in size. A digest of the protocol: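 Luminescent readout of luciferin produced by CYP3A4 (20 nM) dealkylation of Luciferin-PPXE, 25 uM (its KM). NADPH-driven reaction ran 60 min at RT after 10 min compound preincubation; data scaled to 57 uM ketoconazole as 100% inhibition.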
Sequence of Cytochrome P450 3A4 (Homo sapiens) (P08684 whole entry, looked up): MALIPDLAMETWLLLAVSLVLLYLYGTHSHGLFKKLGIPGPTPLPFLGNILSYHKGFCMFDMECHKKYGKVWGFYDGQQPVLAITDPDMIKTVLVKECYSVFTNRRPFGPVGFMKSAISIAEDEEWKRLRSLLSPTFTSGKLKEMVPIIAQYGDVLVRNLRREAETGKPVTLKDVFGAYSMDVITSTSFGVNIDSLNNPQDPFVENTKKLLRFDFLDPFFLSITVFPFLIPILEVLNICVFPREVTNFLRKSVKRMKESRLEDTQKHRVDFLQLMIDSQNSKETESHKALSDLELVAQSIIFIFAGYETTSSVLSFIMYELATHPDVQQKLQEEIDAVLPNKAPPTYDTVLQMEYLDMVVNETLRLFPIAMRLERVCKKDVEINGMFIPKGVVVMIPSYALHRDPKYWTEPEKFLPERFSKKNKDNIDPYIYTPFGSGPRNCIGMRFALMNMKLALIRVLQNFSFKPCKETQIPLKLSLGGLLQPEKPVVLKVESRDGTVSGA
(In general: In qHTS, concentration-response curves come from the screen itself.)

For assay [8] the target is unchanged. Put plainly: qHTS Assay for Activators of Cytochrome P450 3A4 (AID 885). Note: nearly all actives have a fitted effect of over 65% in size. A digest of the protocol: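 CYP3A4 activity: Luciferin-PPXE O-dealkylation, 25uM substrate, 200mM KPO4, RT throughout. Read-out is luciferase luminescence; higher values reflect activation.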
Assay [9] in a line: Confirmation and Secondary Assay for Modulators of Hemoglobin Beta Chain Splicing at IVS2 654 locus (AID 910).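 Note: per-well total GFP intensity by laser scanning cytometry after 2-day treatment; % of control where 0% means no effect.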 The method, boiled down: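 HeLa cells stably carrying EGFP interrupted by mutant beta-globin IVS2-654 intron (CMV-driven) were treated with compound for 2 days at 37C; corrected splicing was scored as total peak GFP intensity per well (488 nm excitation, 500-520 nm emission).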

Assay [10] can be described thus: Confirmation and Secondary Assay for Modulators of Hemoglobin Beta Chain Splicing at IVS2 705 locus (AID 930).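 Note: HeLa cells stably expressing the EGFP-705 splicing reporter; GFP fluorescence per well restored by corrected splicing of the IVS2-705 intron in EGFP; % of control where 0% means no effect.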 A digest of the protocol: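 Fluorescence gain (488 nm laser, 500-520 nm PMT) reflects restored correct splicing of a mutant IVS2-705 intron inside EGFP in stably transfected HeLa cells after 2-day compound treatment.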
The nature of assay [11]: AP1 Signaling Pathway (AID 357; active = well fitted curve in either direction with a large enough effect, not every such curve was filed as active;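 note: ME-180 reporter cells stimulated with EGF at its EC50 level; % is set by controls: 0 for no effect and ±100 for the full control effect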). To be noted: ME-180 AP-1-bla reporter, EGF-induced, beta-lactamase ratio, 5 h; at 17.2 µM (top of the series) unless noted. A digest of the protocol:
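Titration-series screen for positive or negative modulators of EC50 EGF-induced signaling in ME-180 cells carrying an AP-1-driven beta-lactamase reporter. After 5 hours at 37 degrees Celsius, CCF4 460nm/530nm emission ratio gave %Activity; AC50 values derived.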

Assay [12] can be described thus: qHTS Assay for Identification of Small Molecule Agonists for Hypoxia Response Element Signaling Pathway (AID 914; active = well fitted activation curve with a large enough effect in the signal ratio, with a control signal flat, not every such curve was filed as active; the % refers to the signal ratio; note: potency is the fitted concentration of half-maximal effect). To be noted: ME-180 (cervical carcinoma) HRE-bla reporter, beta-lactamase ratio, CoCl2, 17 h; activation: stronger effect = higher value. The method, boiled down:
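A beta-lactamase reporter under hypoxia response element control in ME-180 cells served as the system. Compound titrations plus EC50 CoCl2 ran 17 h at 37 degrees Celsius; AC50 values were fitted from %Activity.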

The target of assay [13] is 3',5'-cyclic-AMP phosphodiesterase 4B (Homo sapiens) (UniProt Q07343). Put plainly: qHTS Assay for Inhibitors of PDE-IV (AID 607; active = well fitted activation curve with a large enough effect in the main read-out, with a control signal flat, not every such curve was filed as active; note: % of control where 0% means no effect). The method, boiled down:
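ACTOne HEK293 cells carry a modified cAMP-gated CNG channel and express endogenous PDE4; plated 1000 cells/well, compounds up to 22.9 uM final. Membrane-potential dye fluorescence (ex 535/em 590) was read; parental cells received 10 uM forskolin + 100 uM RO 20-1724.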

In assay [14] the target is Guanine nucleotide-binding protein G(i) subunit alpha-1 (Homo sapiens) (UniProt P63096). Put plainly: qHTS Assay for Inhibitors of RGS12 GoLoco Motif Activity (Green Fluorophore) (AID 879).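 Note: 0% = labeled peptide with Gαi1 and full inhibition = labeled peptide alone without protein; negative values mean loss of peptide binding seen as reduced polarization.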 The method, boiled down:
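A drop in FITC polarization marked displacement of the FITC-tagged RGS12 GoLoco peptide (10 nM) from Gαi1 (50 nM). Compounds were incubated 10 min at room temperature in Tris pH 7.5 buffer containing 150 mM NaCl, 0.1 mM GDP and 0.05% NP40; unlabeled peptide titration served as control.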

Assay [15] deals with Cytochrome P450 2D6 (Homo sapiens) (UniProt P10635). Nature of the assay: qHTS Assay for Inhibitors and Substrates of Cytochrome P450 2D6 (AID 891).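 Note: luciferin methyl ether substrate demethylated by CYP2D6 with NADPH regeneration; % is set by controls: 0 for no effect and ±100 for the full control effect; nearly all actives have a fitted effect of over 60% in size.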 The method, boiled down:
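Luminescent read-out of luciferin formed by 5 nM human CYP2D6 demethylating 30 uM Luciferin-ME EGE (Km level) over 60 min at room temperature after NADPH regeneration addition. Data normalized to full inhibition by 1.43 uM quinidine.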

Assay [16] in a line: qHTS Assay for Identification of Small Molecule Antagonists for NFkB Signaling Pathway (AID 895; active = well fitted inhibition curve with a large enough effect in the signal ratio, with a control signal flat, not every such curve was filed as active; the % refers to the signal ratio; note: % is set by controls: 0 for no effect and ±100 for the full control effect). The method, boiled down:
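NFkB-bla ME-180 cervical carcinoma cells with beta-lactamase reporter under NFkB response element; compounds added, then TNF alpha at 10 pM final (EC50), 5 h at 37 C. LiveBLAzer substrate 2 h, room temperature; emission 460/530 nm at 405 nm excitation.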

Assay [17] deals with Pyruvate kinase (Leishmania mexicana) (UniProt Q27686). Nature of the assay: qHTS Validation Assay for Inhibitors of Leishmania Mexicana Pyruvate Kinase (AID 945).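 Note: 0% = DMSO only neutral control wells.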 The method, boiled down:
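Compounds are tested as eight-point concentration series. Reactions contain 0.2 nM LmPYK E451W, 0.5 mM PEP, 0.1 mM ADP, 7 mM MgCl2 and 50 mM KCl at pH 7.2, run 1 h at room temperature, then read by PKLight luminescence.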

Assay [18] concerns the target Pyruvate kinase PKM (Homo sapiens) (UniProt P14618). Put plainly: qHTS Assay for Activators of Human Muscle Pyruvate Kinase (AID 954; active = well fitted curve in the direction sought with a large enough effect, not every such curve was filed as active;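 note: 0% = uninhibited enzyme and -100% = no enzyme or full thiadiazolimine inhibition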). A digest of the protocol: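 A coupled luminescent readout tracked ATP made from ADP by purified PKM2. Final conditions included 0.1 nM enzyme, PEP and ADP at 0.5 and 0.1 mM, pH 7.2 imidazole buffer with BSA, and a one-hour room-temperature reaction.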

Assay [19] addresses Alpha-galactosidase A (Homo sapiens) (UniProt P06280). Nature of the assay: Counterscreen for Glucocerebrosidase Inhibitors: qHTS Assay for Human alpha-Galactosidase at pH 4.5 (AID 992). Note: 0% is about no effect. A digest of the protocol:
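Citrate buffer pH 4.5, Tween-20 0.005%. Enzyme 2 nM, substrate 80 uM, 20 min RT. Stop pH 10. Fluorescence Ex 365/Em 440. AC50 by Hill fit.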

The target in assay [20] is alpha-glucosidase (Oryza sativa, rice) (UniProt Q653V4). Nature of the assay: Counterscreen for Glucocerebrosidase Inhibitors: qHTS Assay for Rice alpha-Glucosidase at pH 5.0 (AID 997).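 Note: 0% = full activity with enzyme and -100% = basal without enzyme.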 The method, boiled down:
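Endpoint fluorogenic assay at pH 5.0: compounds (0.7 nM to 77 uM) titrated against 4 nM rice enzyme and 400 uM 4-MU-alpha-glucoside for 20 min at room temperature; NaOH/glycine stop, read ex 365/em 440 nm, Hill-fitted AC50.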

In assay [21] the target is Cytochrome P450 2C9 (Homo sapiens) (UniProt P11712). Put plainly: qHTS Assay for Inhibitors and Substrates of Cytochrome P450 2C9 (AID 883). Note: % is set by controls: 0 for no effect and ±100 for the full control effect; nearly all actives have a fitted effect of over 60% in size. The method, boiled down: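 CYP2C9 deoxyluciferin hydroxylation, 37C, 60 min with NADPH regeneration; 10nM enzyme, 100uM Luciferin-H (KM). Glo detection reagent stopped reaction; luminescence normalized to sulphaphenazole (57uM) full inhibition.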
Sequence of Cytochrome P450 2C9 (Homo sapiens) (P11712 whole entry, looked up): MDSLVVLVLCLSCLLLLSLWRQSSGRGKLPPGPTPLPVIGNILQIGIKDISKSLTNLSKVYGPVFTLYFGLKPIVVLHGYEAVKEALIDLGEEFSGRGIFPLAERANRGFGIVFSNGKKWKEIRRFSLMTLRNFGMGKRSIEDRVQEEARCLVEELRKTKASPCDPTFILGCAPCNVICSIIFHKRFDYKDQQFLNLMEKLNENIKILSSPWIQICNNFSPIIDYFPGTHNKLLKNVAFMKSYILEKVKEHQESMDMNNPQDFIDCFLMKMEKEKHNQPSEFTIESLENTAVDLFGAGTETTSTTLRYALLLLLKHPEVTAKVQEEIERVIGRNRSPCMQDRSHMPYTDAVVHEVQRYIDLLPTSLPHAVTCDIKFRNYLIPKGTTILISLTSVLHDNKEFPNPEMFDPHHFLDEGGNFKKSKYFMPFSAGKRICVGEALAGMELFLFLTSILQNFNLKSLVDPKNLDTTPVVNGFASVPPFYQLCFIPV

The nature of assay [22]: qHTS Assay for Identification of Small Molecule Agonists for Thrombopoietin (TPO) Signaling Pathway (AID 917). Note: % is set by controls: 0 for no effect and ±100 for the full control effect. The method, boiled down:
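Human TPO receptor–transfected Ba/F3 cells (murine, IL-3-dependent) in IL-3-deficient medium; compounds plus TPO at EC50, 26 pM final; 24 hrs, 37 C; GpIIb-luciferase luminescence after 10 min RT detection.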

Assay [23] has as its target Muscarinic acetylcholine receptor M1 (Rattus norvegicus) (UniProt P08482). Nature of the assay: qHTS Assay for Antagonists of Acetylcholine Muscarinic M1 Receptor: Kinetic Measurement of Intracellular Calcium Response (AID 943). Note: potency is the fitted concentration of half-maximal effect; nearly all actives have a fitted effect of over 75% in size. The method, boiled down:
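Quantitative HTS in CHO-M1 (rat receptor) cells: 10 min compound exposure ahead of 100 nM carbachol, Fluo-4 fluorescence followed 4 min, value expressed as peak-to-basal ratio.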

Values without a mark were called inactive. Results filed as inconclusive are left out. Activity calls are given as the source filed them. Unless noted, calls come from the whole dose curve; as a rule, active = well fitted curve in the direction sought with a large enough effect; inconclusive = small, poorly fitted or top-dose-only effect, or another doubt; inactive = no such curve, though single readings can be large; an effect the other way counts as inactive or inconclusive. Where only a bound is given, the exact number is not on record here.

Sequence of Cytochrome P450 1A2 (Homo sapiens) (P05177 whole entry, looked up): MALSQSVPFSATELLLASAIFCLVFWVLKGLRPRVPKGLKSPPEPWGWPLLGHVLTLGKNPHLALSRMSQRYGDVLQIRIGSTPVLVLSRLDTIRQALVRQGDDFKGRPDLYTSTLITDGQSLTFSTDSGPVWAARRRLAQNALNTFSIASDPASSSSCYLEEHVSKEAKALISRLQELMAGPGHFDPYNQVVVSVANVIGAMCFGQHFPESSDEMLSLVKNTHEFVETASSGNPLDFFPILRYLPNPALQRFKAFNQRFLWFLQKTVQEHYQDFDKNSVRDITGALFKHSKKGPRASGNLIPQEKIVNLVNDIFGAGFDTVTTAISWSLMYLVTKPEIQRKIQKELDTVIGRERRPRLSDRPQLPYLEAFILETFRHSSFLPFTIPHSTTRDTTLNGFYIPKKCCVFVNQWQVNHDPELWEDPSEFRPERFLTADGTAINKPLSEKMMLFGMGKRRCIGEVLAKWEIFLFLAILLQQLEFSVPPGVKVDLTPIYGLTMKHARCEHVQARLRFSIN
Sequence of Alpha-galactosidase A (Homo sapiens) (P06280 whole entry, looked up): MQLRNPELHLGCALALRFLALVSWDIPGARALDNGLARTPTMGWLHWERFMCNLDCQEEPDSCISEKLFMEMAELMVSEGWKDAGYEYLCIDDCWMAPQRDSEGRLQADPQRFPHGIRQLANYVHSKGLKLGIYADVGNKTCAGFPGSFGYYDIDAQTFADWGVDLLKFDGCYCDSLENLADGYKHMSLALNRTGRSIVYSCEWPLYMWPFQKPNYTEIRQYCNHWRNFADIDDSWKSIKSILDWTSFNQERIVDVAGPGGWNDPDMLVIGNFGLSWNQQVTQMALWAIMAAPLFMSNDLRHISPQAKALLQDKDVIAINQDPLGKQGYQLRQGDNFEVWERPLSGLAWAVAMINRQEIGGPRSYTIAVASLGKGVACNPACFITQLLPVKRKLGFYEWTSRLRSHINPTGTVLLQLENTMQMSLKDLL
Sequence of 3',5'-cyclic-AMP phosphodiesterase 4B (Homo sapiens) (Q07343 whole entry, looked up): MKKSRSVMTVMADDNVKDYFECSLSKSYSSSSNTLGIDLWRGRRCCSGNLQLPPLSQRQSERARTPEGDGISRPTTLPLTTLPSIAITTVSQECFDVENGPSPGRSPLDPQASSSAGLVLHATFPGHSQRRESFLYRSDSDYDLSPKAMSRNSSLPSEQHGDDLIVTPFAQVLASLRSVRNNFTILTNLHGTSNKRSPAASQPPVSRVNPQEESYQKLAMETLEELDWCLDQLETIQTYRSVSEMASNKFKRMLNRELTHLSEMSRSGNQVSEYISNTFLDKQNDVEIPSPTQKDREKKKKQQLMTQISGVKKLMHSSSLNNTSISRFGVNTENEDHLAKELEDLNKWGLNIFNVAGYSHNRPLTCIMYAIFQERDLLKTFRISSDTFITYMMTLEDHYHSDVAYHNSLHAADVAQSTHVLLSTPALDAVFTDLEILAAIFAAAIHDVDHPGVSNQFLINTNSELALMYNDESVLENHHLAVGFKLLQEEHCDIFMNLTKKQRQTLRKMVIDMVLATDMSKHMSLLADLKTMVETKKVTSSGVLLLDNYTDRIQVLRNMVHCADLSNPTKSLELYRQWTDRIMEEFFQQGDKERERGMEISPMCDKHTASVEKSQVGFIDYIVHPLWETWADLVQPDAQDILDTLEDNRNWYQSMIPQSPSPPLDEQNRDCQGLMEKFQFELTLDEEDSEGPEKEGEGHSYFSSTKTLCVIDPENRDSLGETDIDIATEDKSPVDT
Sequence of Pyruvate kinase (Leishmania mexicana) (Q27686 2-499 E452W): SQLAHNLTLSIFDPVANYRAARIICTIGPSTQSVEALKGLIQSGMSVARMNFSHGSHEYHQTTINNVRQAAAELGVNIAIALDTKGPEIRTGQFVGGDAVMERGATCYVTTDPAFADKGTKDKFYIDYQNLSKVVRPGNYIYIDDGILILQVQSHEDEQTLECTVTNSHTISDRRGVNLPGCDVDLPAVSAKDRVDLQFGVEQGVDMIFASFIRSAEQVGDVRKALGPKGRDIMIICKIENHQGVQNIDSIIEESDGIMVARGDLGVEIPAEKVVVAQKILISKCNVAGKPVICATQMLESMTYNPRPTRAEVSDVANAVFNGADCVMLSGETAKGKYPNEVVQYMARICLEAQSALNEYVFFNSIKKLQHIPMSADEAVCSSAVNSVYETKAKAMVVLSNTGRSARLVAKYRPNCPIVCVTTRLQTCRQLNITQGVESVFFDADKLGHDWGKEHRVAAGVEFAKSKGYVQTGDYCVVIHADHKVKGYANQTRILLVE
Sequence of Pyruvate kinase PKM (Homo sapiens) (P14618 whole entry, looked up): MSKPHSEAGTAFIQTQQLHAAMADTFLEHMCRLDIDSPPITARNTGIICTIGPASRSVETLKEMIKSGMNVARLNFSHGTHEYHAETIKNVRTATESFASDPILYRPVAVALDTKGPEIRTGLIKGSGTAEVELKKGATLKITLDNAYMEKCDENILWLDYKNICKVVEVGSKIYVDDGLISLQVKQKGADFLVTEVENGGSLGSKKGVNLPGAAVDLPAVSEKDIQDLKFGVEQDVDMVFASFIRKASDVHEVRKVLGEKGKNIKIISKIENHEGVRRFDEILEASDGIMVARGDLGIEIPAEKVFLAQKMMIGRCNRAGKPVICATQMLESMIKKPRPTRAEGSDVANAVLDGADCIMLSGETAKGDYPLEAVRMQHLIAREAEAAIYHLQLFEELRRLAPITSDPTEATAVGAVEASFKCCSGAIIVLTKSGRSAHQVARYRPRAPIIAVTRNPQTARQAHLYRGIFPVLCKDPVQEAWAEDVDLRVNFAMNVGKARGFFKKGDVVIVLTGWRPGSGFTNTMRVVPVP
Sequence of Muscarinic acetylcholine receptor M1 (Rattus norvegicus) (P08482 whole entry, looked up): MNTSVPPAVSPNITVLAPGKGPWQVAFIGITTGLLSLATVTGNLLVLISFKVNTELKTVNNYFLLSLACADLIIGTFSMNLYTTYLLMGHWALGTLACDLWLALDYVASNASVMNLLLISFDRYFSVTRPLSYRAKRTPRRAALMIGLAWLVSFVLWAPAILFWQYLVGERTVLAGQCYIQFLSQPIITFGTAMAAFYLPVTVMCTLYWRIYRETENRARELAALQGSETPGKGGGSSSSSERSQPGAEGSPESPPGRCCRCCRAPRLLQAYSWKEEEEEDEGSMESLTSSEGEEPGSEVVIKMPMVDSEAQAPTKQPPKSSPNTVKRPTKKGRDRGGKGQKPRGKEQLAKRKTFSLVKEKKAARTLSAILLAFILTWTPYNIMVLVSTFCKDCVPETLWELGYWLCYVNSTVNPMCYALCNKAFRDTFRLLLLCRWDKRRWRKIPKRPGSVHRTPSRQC

As to `FC(F)(F)c1ccccc1-c1nc(Nc2ccncc2)c2ccccc2n1`, the Potency in assay [1] was 10 µM (active); in [4] it was greater than 46 µM; in [5], greater than 46 µM; in assay [7] it was 0.631 µM (active). In addition, the activity change, negative = inhibition in assay [2] was -8.21% [at 7.69 µM]. The activity, negative = inhibition in [3] is -14.6% [at 7.69 µM]. Moreover, the Potency entry in assay [6], in [8], in assay [9] and in [10] was “inactive” each time.

With `CCNC(=O)c1cc2c(=O)n3cccc(C)c3nc2n(CCc2ccccc2)c1=N`, the activity change, negative = inhibition in assay [11] is 20.4%. Also, the figures for the Potency in assay [4] and in [12] were greater than 20.6 µM and 10 µM (active), respectively.

In the case of `CC[C@]1(O)C[C@H]2CN(CCc3c([nH]c4ccccc34)[C@](C(=O)OC)(c3cc4c(cc3OC)N(C=O)[C@H]3[C@@](O)(C(=O)OC)[C@H](OC(C)=O)[C@@]5(CC)C=CCN6CC[C@]43[C@H]65)C2)C1`, the Potency entry in assay [1], in assay [13], in assay [8], in assay [15], in assay [16] and in [17] was “inactive” in each case. In assay [2], the activity change, negative = inhibition is -8.89% [at 38 µM]. The activity, negative = inhibition in assay [3] was -14.3% [at 38 µM]. For the same compound, the Potency in assay [5] is greater than 46 µM; in assay [7] it was 3.98 µM (active). The outcome in [14], in assay [18], in assay [19] and in [20] was inactive.

As for `CCCCCCCCCCCCCCCCCC(=O)O[C@H](CC(=O)O)C[N+](C)(C)C`, the Potency entry in assay [1], in assay [6], in [13], in assay [21], in assay [22] and in [17] was “inactive” throughout. The activity, negative = inhibition in assay [3] is -28.3% [at 38 µM]. The Potency is greater than 46 µM in assay [4], greater than 46 µM in assay [5] and 1 µM (active) in [23]. Moreover, the compound was called inactive in assay [18], in assay [19] and in assay [20].

As to `CCCCC#Cc1nc(N)c2ncn([C@@H]3O[C@@H](C(=O)NCC)[C@H](O)[C@@H]3O)c2n1`, the Potency entry in [1], in assay [6], in [13], in assay [8], in assay [22] and in [17] was “inactive” in each case. The activity change, negative = inhibition in [2] was 15.6% [at 38 µM]. Moreover, the Potency in assay [4] and in assay [5] was greater than 46 µM throughout. Moreover, the compound was classed as inactive in [18], in [19] and in [20].
